Test results from PubChem BioAssay AID743287 (Broad Institute, 2014).
Values joined by “and” are separate entries in the source; they are usually repeats but may differ in a detail not shown here. Equal entries are not always repeated. About 2,300 (0.62%) of roughly 370,000 compounds were called active.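 How the source made its calls: active means lowest replicate activation of at least 40%, so every replicate reaches that level; inactive means the rest.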 Shown is part of a subset that was picked to be rich in actives.

Experiment: GLuc luminescence reporter in INS-1E cells, primary screen for activators of glucose-dependent secretion of insulin (AID 743287);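 further: 0% = median of neutral control wells and 100% = median of IBMX positive control wells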
Conditions: INS-1E GLuc reporter insulin secretion, 2-3 h, at 16.6 µM, stronger effect = higher value
For `CCCC(=O)Nc1ccc2c(c1)C(=O)N(C)[C@@H]1CC[C@H](CC(=O)NCCOC)O[C@H]1CO2`, the activation was -1.04% (inactive). With `Clc1ccc(Cl)c(Oc2ccc(Oc3nc(Cl)ccc3Cl)cc2)n1` the activation was 43.2% (active). In the case of `COCC#Cc1cnc2c(c1)C(=O)N([C@H](C)CO)C[C@H](C)[C@H](CN(C)C(=O)Cc1cccnc1)O2`, the activation is reported as 27.8% (inactive). With `Cc1ccc(-c2cc(C(=O)Nc3nn[nH]n3)c3ccccc3n2)c(C)c1` the activation was 63.4% (active). For `COCC(=O)N1CCC2(CC1)CN(C(=O)Nc1ccccc1F)[C@@H](CO)c1c2c2ccc(OC)cc2n1C`, the activation was -10.5% (inactive). In the case of `COCCNc1nc(N)c([N+](=O)[O-])c(NCCO)n1`, the activation is reported as 17.8% (inactive). With `C=CCn1cc(Cl)cc(C(=O)Nc2ccccc2)c1=O` the activation was 98.4% (active). In the case of `O=C1c2oc3ccccc3c(=O)c2C(c2cccc(O)c2)N1c1ccccn1` (stereo unspecified), the activation is reported as -8.86% (inactive). In the case of `CC(C)NC(=O)N(C)C[C@@H]1OCCCC[C@H](C)Oc2ccc(NC(=O)Nc3ccccc3)cc2C(=O)N([C@H](C)CO)C[C@@H]1C`, the activation is reported as -11.5% (inactive). With `O=C1N[C@H](c2ccccc2)COCc2cn(nn2)CC[C@@H]1Cc1ccc(Cl)cc1` the activation was 5.93% (inactive). With `CN(CCC(=O)Nc1cc(S(=O)(=O)N(C)C)ccc1Cl)CC(=O)Nc1ccc(F)cc1` the activation was -1.06% (inactive). With `Cc1ccc(NC(=O)CSc2nnc(COc3ccccc3C)o2)cc1` the activation was 6.85% (inactive). With `CC(C)NC(=O)N(C)C[C@H]1Oc2ccc(N(C)C)cc2CC(=O)N(C)C[C@@H]1C` the activation was 0.073% (inactive). With `COc1cccc(-n2nc(C(=O)N3CCN(Cc4ccccc4)CC3)c3ccccc3c2=O)c1` the activation was -2.64% (inactive). In the case of `C=CCn1c(SCc2ccccc2)nc2c1c(=O)[nH]c(=O)n2C`, the activation is reported as 52% (active). In the case of `CC(C)CC#Cc1ccc2c(c1)O[C@H](CN(C)Cc1cccnc1)[C@H](C)CN([C@@H](C)CO)S2(=O)=O`, the activation is reported as -26.2% (inactive). For `CNC[C@H]1Oc2ccc(NC(=O)CCC(F)(F)F)cc2C(=O)N([C@@H](C)CO)C[C@H]1C`, the activation was 4.67% (inactive). With `CC(C)NC(=O)Nc1ccc2c(c1)C(=O)N(C)[C@H]1CC[C@H](CC(=O)NCC3CCCCC3)O[C@@H]1CO2` the activation was 5.93% (inactive). With `COc1cccc2cc(C(=O)NCc3ccc(C)cc3)c(=N)oc12` the activation was 12.3% (inactive). For `CNC(=S)N/N=C/c1ccc(N2CCOCC2)s1`, the activation was 8.01% (inactive). With `CCCNC(=O)N1CCC2(CC1)CN(C(=O)c1cccnc1)[C@@H](CO)c1[nH]c3cc(OC)ccc3c12` the activation was 20.9% (inactive). For `CO[C@@H]1CN(C)C(=O)c2ccc(NC(=O)Nc3ccccc3)cc2OC[C@@H](C)N(C(=O)Nc2c(C)noc2C)C[C@@H]1C`, the activation was -0.32% (inactive). For `CC(=O)Nc1cc(-c2ccccc2F)cn2c(-c3cccc(C(F)(F)F)c3)cnc12`, the activation was 2.99% (inactive). For `CC=CCn1c(SCCCc2ccccc2)nc2c1c(=O)[nH]c(=O)n2C`, the activation was 3.95% (inactive). With `CCOC(=O)c1cnc2c(c(C)nn2CC)c1Cl` the activation was 7.57% (inactive). With `O=C(CN1CCCCCC1)Nc1ccc(Br)cc1[N+](=O)[O-]` the activation was 7% (inactive). In the case of `COc1cccc(C#Cc2ccc3c(c2)[C@H]2[C@H](CCN2C(=O)CC2CC2)[C@H](CO)N3)c1`, the activation is reported as 0.458% (inactive). In the case of `O=C(CSc1nc2ccccc2c(=O)n1CCCO)NC1CC1`, the activation is reported as 4.63% (inactive). In the case of `O=C(C[C@@H]1CC[C@@H]2[C@H](COC[C@H](O)CN2S(=O)(=O)c2ccccc2)O1)N[C@H]1CCN(Cc2ccccc2)C1`, the activation is reported as 4.06% (inactive). With `O=C(COc1ccc(-c2ccccc2)cc1)NN=C1CCCC1` the activation was 11% (inactive). In the case of `Cc1ccc2nc(CN(C)C(=O)[C@@H](Cc3ccccc3)NC(=O)[C@H]3O[C@@H](n4ccc(=O)[nH]c4=O)[C@H](O)[C@@H]3O)[nH]c2c1`, the activation is reported as 42.3% (active). In the case of `COc1ccc2oc(=O)c(C(=O)NCc3ccccn3)cc2c1`, the activation is reported as 70.8% (active). For `O=C(C1CCCCC1)N1C[C@@H]2N[C@H](C1)C2c1ccc(-c2cccc(F)c2)cc1` (stereo partly specified), the activation was 22.3% (inactive) and -4.66% (inactive). For `Cc1ccc(S(=O)(=O)N(C)C[C@@H]2Oc3c(NC(=O)C4CCCCC4)cccc3C(=O)N([C@H](C)CO)C[C@H]2C)cc1`, the activation was -9.86% (inactive). For `CN1C(=O)c2cc(NS(C)(=O)=O)ccc2OC[C@H]2O[C@H](CC(=O)NCc3ccccc3)CC[C@H]21`, the activation was 4.81% (inactive). With `COc1ccc(C(=O)OCC(=O)Nc2cc(C)on2)cc1F` the activation was 12.4% (inactive). With `NC(Cc1ccccc1)c1csc(Nc2cc(Oc3ccccc3)ncn2)n1` (stereo unspecified) the activation was -24.7% (inactive). With `C[C@H](CO)N1C[C@H](C)[C@H](CN(C)S(=O)(=O)c2ccccc2)Oc2ccc(NC(=O)Cn3cnnn3)cc2C1=O` the activation was 12.8% (inactive). For `CCOC(=O)c1c(NC(=O)C2CCN(S(=O)(=O)c3ccc(Cl)cc3)CC2)sc2c1CCCC2`, the activation was -4.47% (inactive). In the case of `Cc1cccc(-c2ccc(C3[C@@H]4CN(C(=O)Nc5ccc(C(F)(F)F)cc5)C[C@H]3N4)cc2)c1` (stereo partly specified), the activation is reported as 763% (active). In the case of `Cc1ccnc(NS(=O)(=O)c2ccc(NC(=O)c3ccc(S(=O)(=O)N(C)C)cc3)cc2)n1`, the activation is reported as 7.95% (inactive). With `COc1ccc(-c2c(NC(=O)c3ccco3)oc3ccc(Cl)cc3c2=O)cc1` the activation was 106% (active). With `COc1ccc(NC(=O)N(C)C[C@@H]2Oc3ccc(NC(=O)Nc4ccccc4)cc3CC(=O)N([C@H](C)CO)C[C@@H]2C)cc1` the activation was -8.36% (inactive). For `CCCc1cc(=O)n2[nH]c(C)c(-c3ccc(Cl)cc3)c2n1`, the activation was 43.7% (active). With `C[C@H](CO)N1C[C@H](C)[C@@H](CN(C)C(=O)C2CC2)Oc2ncc(C#CC(C)(C)O)cc2C1=O` the activation was 3.22% (inactive). In the case of `O=c1c2ccccc2ncn1CCc1ccncc1`, the activation is reported as 2.05% (inactive). With `N#Cc1cccc(-c2ccc([C@H]3[C@@H](CO)N[C@@H]3CNC(=O)C3CCC3)cc2)c1` the activation was 7.07% (inactive). For `C[C@@H]1CC=CC[C@H](c2ccc(F)cc2)NC(=O)[C@@H](Cc2ccccc2)N(C)C(=O)c2ccccc2O1` (mixture of isomers), the activation was -20.2% (inactive). In the case of `NC[C@H](Cc1ccccc1)NCCc1cc(C(F)(F)F)cc(C(F)(F)F)c1`, the activation is reported as 143% (active). In the case of `Cc1ccc(C)c(NC(=O)C2CCCN2C(=O)OC(C)(C)C)c1` (stereo unspecified), the activation is reported as -3.08% (inactive). With `COc1cccc(-c2ccc(C#N)c(SCC(=O)NCCc3ccc(Cl)cc3)n2)c1` the activation was 108% (active). With `CNC[C@@H]1Oc2ccc(N(C)C)cc2CC(=O)N(C)C[C@@H]1C` the activation was 2% (inactive). For `CC(C)NC(=O)Nc1ccc2c(c1)CC(=O)N(C)C[C@@H](C)[C@@H](CN(C)C(=O)OC(C)(C)C)O2`, the activation was 9.38% (inactive). For `CC(C)NC(=O)N(C)C[C@@H]1Oc2ncc(C3=CCCCC3)cc2C(=O)N([C@H](C)CO)C[C@@H]1C`, the activation was -12.5% (inactive). For `COCc1cc(=O)n2[nH]c(C)c(-c3ccccc3)c2n1`, the activation was -1.45% (inactive). For `CO[C@@H]1CN(C)C(=O)c2ccc(NS(=O)(=O)c3ccc(Cl)cc3)cc2OC[C@@H](C)N(C)C[C@H]1C`, the activation was -6.5% (inactive) and 12.1% (inactive). With `COc1ccc(CCNC(=O)CCc2ccccc2O)cc1OC` the activation was 55.3% (active). In the case of `CC(=O)N(C)C[C@@H]1Oc2ccc(NC(=O)NC(C)C)cc2C(=O)N(C)C[C@H]1C`, the activation is reported as 9.69% (inactive). For `CC(C)C#Cc1ccc2c(c1)O[C@H](CN(C)CC1CCOCC1)[C@@H](C)CN([C@H](C)CO)S2(=O)=O`, the activation was -18.8% (inactive). In the case of `O=C1NCCOCc2cn(nn2)CC[C@@H]1Cc1ccccc1`, the activation is reported as 9.64% (inactive). For `Nc1nc2c(Br)ccc(Br)c2cc1C(=O)NCCc1ccccc1`, the activation was 41.1% (active). With `CO[C@H]1CN(C)C(=O)c2ccc(NC(=O)C3CCCC3)cc2OC[C@@H](C)NC[C@@H]1C` the activation was -7.48% (inactive). In the case of `Cc1cc(C)c2oc(C(=O)Nc3ccc(S(=O)(=O)Nc4nccc(C)n4)cc3)cc(=O)c2c1`, the activation is reported as 74.6% (active). With `O=C(C[C@@H]1CC[C@@H](NC(=O)C2CC2)[C@@H](CO)O1)NCc1ccccc1Cl` the activation was -6.27% (inactive). With `COCCCNC(=S)N(Cc1ccccc1)Cc1ccc(F)cc1` the activation was -5.03% (inactive). For `O=C1CNC[C@H]2[C@@H](c3ccc(C4=CCCC4)cc3)[C@@H](CO)N12`, the activation was 2.03% (inactive). With `COC(=O)C1=C(C)N(C)C(=S)NC1c1cc(OC)ccc1OC` (stereo unspecified) the activation was -51% (inactive). With `C[C@@H]1CN([C@@H](C)CO)S(=O)(=O)c2ccc(Br)cc2O[C@@H]1CN(C)C(=O)CN(C)C` the activation was 21.4% (inactive). In the case of `COc1ccc(-c2cnc3c(c2)C(=O)N([C@@H](C)CO)C[C@@H](C)[C@H](CN(C)C(=O)C2CCCCC2)O3)cc1`, the activation is reported as -13.6% (inactive). In the case of `CCCC#Cc1ccc2c(c1)O[C@H](CN(C)C(=O)C1CCCCC1)[C@H](C)CN([C@H](C)CO)S2(=O)=O`, the activation is reported as -12.4% (inactive). For `O=C(CN1CCCCC1)Nc1ccccc1C(=O)NC1CC1`, the activation was 22.4% (inactive). With `CCn1c(SCC(=O)Nc2cccc(F)c2)nnc1-c1cc2cc(Br)ccc2o1` the activation was 85.4% (active). For `CNC(=O)C[C@H]1CC[C@@H]2[C@H](COc3ccc(NC(=O)C(C)C)cc3C(=O)N2C)O1`, the activation was 4.65% (inactive). For `COc1ccc(CNC(=O)COC(=O)c2ccc(C)c(S(=O)(=O)N3CCOCC3)c2)cc1OC`, the activation was 16.8% (inactive). For `COc1ccc2c3c([nH]c2c1)[C@H](CO)N(S(=O)(=O)c1cn(C)cn1)CC31CCN(CC2CC2)CC1`, the activation was 15.9% (inactive). For `C[C@@H]1CN(C)C(=O)c2cc([N+](=O)[O-])ccc2O[C@@H]1CN(C)C(=O)OC(C)(C)C`, the activation was 16% (inactive).
